PubChem BioAssay (NCATS)
Results filed as inconclusive are left out. Active and inactive are the calls of the source. Calls come from the whole dose curve; as a rule, active = well fitted inhibition curve with a large enough effect; inconclusive = small, poorly fitted or top-dose-only effect; inactive = flat fitted curve, though single readings scatter.

How the values were obtained:
Test in all cases: qHTS profiling for inhibitors of Plasmodium falciparum proliferation (AID 504749); note: nearly all actives have a fitted effect of over 60% in size
Conditions in all cases: P. falciparum in erythrocytes, SYBR Green DNA, 72 h; series mostly up to 28.7 µM
CP329 = test system: CP329
In short: (§1)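 Fluorescence of SYBR Green-bound parasite DNA, read at 485/535 nm, served as the growth measure. Infected erythrocytes were cultured with compound 72 h; artemisinin (0.29 uM) and DMSO wells defined the normalization range.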

CP335 = test system: CP335
In short: as §1

DFO2036 = test system: DFO2036
In short: as §1

DIV14 = test system: DIV14
In short: as §1

DIV17 = test system: DIV17
In short: as §1

DIV30 = test system: DIV30
In short: as §1

Dd2 = test system: Dd2
In short: as §1

ECU = test system: ECU
In short: as §1

FAB9 = test system: FAB9
In short: as §1

GB4 = test system: GB4
In short: as §1

Measured: Potency
Potency is the fitted concentration of half-maximal effect.

NCCS(=O)(=O)O
inactive: CP329 | CP335 | DFO2036 | DIV14 | DIV17 | DIV30 | Dd2 | ECU | FAB9 | GB4

CS(=O)(=O)Nc1ccc([N+](=O)[O-])cc1Oc1ccccc1
inactive: CP329 | CP335 | DFO2036 | DIV14 | DIV17 | DIV30 | Dd2 | ECU | FAB9 | GB4

NS(=O)(=O)c1cc2c(cc1Cl)NCNS2(=O)=O
inactive: CP329 | CP335 | DFO2036 | DIV14 | DIV17 | DIV30 | Dd2 | ECU | FAB9 | GB4

CC(C)(Oc1ccc(C2CC2(Cl)Cl)cc1)C(=O)O (stereo unspecified)
inactive: CP329 | CP335 | DFO2036 | DIV14 | DIV17 | DIV30 | Dd2 | ECU | FAB9 | GB4

O=C1N(c2ccccc2)c2ccccc2C1(Cc1ccncc1)Cc1ccncc1
inactive: CP329 | CP335 | DFO2036 | DIV14 | DIV17 | DIV30 | Dd2 | ECU | FAB9 | GB4

CC(CCc1ccc(O)cc1)NCCc1ccc(O)c(O)c1 (stereo unspecified)
inactive: CP329 | CP335 | DFO2036 | DIV14 | DIV17 | DIV30 | ECU | FAB9 | GB4

NCCc1cnc[nH]1
inactive: CP329 | CP335 | DFO2036 | DIV14 | DIV17 | DIV30 | Dd2 | ECU | FAB9 | GB4

CC(C)C(=O)Nc1ccc([N+](=O)[O-])c(C(F)(F)F)c1
inactive: CP329 | CP335 | DFO2036 | DIV14 | DIV17 | DIV30 | Dd2 | ECU | FAB9 | GB4

Clc1ccc2c(c1)C(N1CCNCC1)=Nc1ccccc1O2
inactive: CP329 | DIV30 | FAB9

O=c1c(O)c(-c2ccc(O)c(O)c2)oc2cc(O)cc(O)c12
inactive: ECU
active: DIV14 15.1 µM | GB4 12 µM

Clc1ccc(C(c2ccccc2Cl)C(Cl)Cl)cc1 (stereo unspecified)
inactive: DFO2036 | Dd2 | ECU | FAB9

CC(C)NCC(O)COc1ccc(CCOCC2CC2)cc1 (stereo unspecified)
inactive: CP329 | FAB9

COc1ccccc1N1CCN(CC(O)COc2cccc3ccccc23)CC1 (stereo unspecified)
inactive: CP329 | CP335 | DFO2036 | DIV30 | Dd2 | ECU | FAB9

Nc1c2c(nc3ccccc13)CCCC2
active: DIV17 6.75 µM
inactive: DIV30 | Dd2 | ECU | FAB9

O=C(Nc1ccc([N+](=O)[O-])cc1Cl)c1cc(Cl)ccc1O
inactive: FAB9
active: CP335 1.51 µM | DIV14 1.07 µM | DIV17 1.2 µM | Dd2 0.891 µM | ECU 1 µM | GB4 1.35 µM

CCCCc1oc2ccccc2c1C(=O)c1cc(I)c(OCCN(CC)CC)c(I)c1
active: CP335 9.53 µM | DIV14 7.57 µM | DIV17 13.5 µM | DIV30 8.49 µM | Dd2 11.2 µM | ECU 8.91 µM | GB4 9.53 µM

CCCNCC(O)COc1ccccc1C(=O)CCc1ccccc1 (stereo unspecified)
active: CP329 6.75 µM | CP335 3.01 µM | DFO2036 1 µM | DIV17 0.536 µM | DIV30 1.69 µM | Dd2 1 µM | ECU 0.708 µM | FAB9 1.78 µM | GB4 0.675 µM

COc1ccc(CCN(C)CCCC(C#N)(c2ccc(OC)c(OC)c2)C(C)C)cc1OC (stereo unspecified)
inactive: DFO2036 | DIV14 | ECU | FAB9 | GB4

CNCCCC12CCC(c3ccccc31)c1ccccc12
inactive: CP329 | CP335 | DFO2036 | ECU | FAB9
active: DIV17 10.7 µM | GB4 8.49 µM

CC(COc1ccccc1)N(CCCl)Cc1ccccc1 (stereo unspecified)
active: DIV17 6.01 µM
inactive: DFO2036 | FAB9

CCC1(c2ccccc2)C(=O)NCNC1=O
inactive: CP329 | DFO2036 | DIV14 | DIV17 | DIV30 | Dd2 | ECU | FAB9 | GB4

Cc1ccc(-c2cc(C(F)(F)F)nn2-c2ccc(S(N)(=O)=O)cc2)cc1
inactive: Dd2 | FAB9
active: ECU 10 µM | GB4 13.5 µM

CN(C)CCOC(c1ccccc1)c1ccccc1
inactive: CP329 | CP335 | DFO2036 | ECU | FAB9

CC#C[C@]1(O)CC[C@H]2[C@@H]3CCC4=CC(=O)CCC4=C3[C@@H](c3ccc(N(C)C)cc3)C[C@@]21C
active: CP335 13.5 µM | DIV14 12 µM | DIV17 8.49 µM | DIV30 15.1 µM | Dd2 12.6 µM | ECU 8.91 µM | GB4 15.1 µM

CN1CCC(=C2c3ccccc3CC(=O)c3sccc32)CC1
inactive: DFO2036
active: DIV14 5.36 µM | DIV17 6.01 µM | Dd2 4.47 µM | ECU 7.08 µM | FAB9 6.31 µM | GB4 1.51 µM

CC12CC3CC(C)(C1)CC(N)(C3)C2
active: Dd2 5.01 µM
inactive: CP329 | CP335 | DFO2036 | DIV30 | ECU | FAB9

Cn1ccc2cc3c(cc21)CCN3C(=O)Nc1cccnc1
active: DIV14 12 µM | GB4 15.1 µM
inactive: Dd2 | FAB9

O=c1[nH]cc(F)c(=O)[nH]1
active: GB4 12 µM
inactive: DFO2036 | FAB9

CN(C)CCCN1c2ccccc2CCc2ccc(Cl)cc21
inactive: CP329 | DFO2036 | FAB9
active: DIV14 1.51 µM | DIV17 3.38 µM | GB4 8.49 µM

COc1cc2c(c(OC)c1OC)-c1ccc(OC)c(=O)cc1[C@@H](NC(C)=O)CC2
inactive: CP329 | DFO2036 | DIV14 | DIV17 | DIV30 | Dd2 | ECU | FAB9 | GB4

COc1ccccc1OCCNCC(O)COc1cccc2[nH]c3ccccc3c12 (stereo unspecified)
inactive: CP329 | FAB9
active: DFO2036 14.1 µM | DIV14 13.5 µM | ECU 10 µM

NC(=O)OCC(COC(N)=O)c1ccccc1
inactive: CP329 | DFO2036 | DIV14 | DIV17 | DIV30 | Dd2 | ECU | FAB9 | GB4

NC12CC3CC(CC(C3)C1)C2
inactive: CP329 | DFO2036 | DIV14 | DIV17 | DIV30 | Dd2 | ECU | FAB9

CN1CCC(=C2c3ccccc3C=Cc3ccccc32)CC1
inactive: CP329 | DFO2036 | DIV30 | ECU | FAB9

CC1(CN2CCC(n3c(=O)[nH]c4ccccc43)CC2)OCc2ccccc2-n2cccc21 (stereo unspecified)
inactive: CP329 | FAB9
active: DIV14 9.53 µM | DIV17 13.5 µM | DIV30 13.5 µM | Dd2 11.2 µM | ECU 10 µM

O=C(c1ccc(F)cc1)C1CCN(CCn2c(=O)[nH]c3ccccc3c2=O)CC1
inactive: CP329 | CP335 | DFO2036 | DIV30 | ECU | FAB9 | GB4

NC(=O)NO
inactive: CP329 | CP335 | DFO2036 | DIV17 | DIV30 | Dd2 | ECU | FAB9 | GB4

CN(Cc1cnc2nc(N)nc(N)c2n1)c1ccc(C(=O)N[C@@H](CCC(=O)O)C(=O)O)cc1
active: ECU 0.112 µM | FAB9 0.0316 µM
inactive: CP329 | DIV30

Cc1cc(C(C)(C)C)cc(C)c1CC1=NCCN1
inactive: CP329 | CP335 | DFO2036 | DIV30 | Dd2 | ECU | FAB9

COC(=O)Nc1nc2ccc(C(=O)c3cccs3)cc2[nH]1
inactive: CP329 | CP335 | DFO2036 | DIV30 | Dd2 | ECU | FAB9 | GB4

CCOC(=O)Nc1ccc(NCc2ccc(F)cc2)nc1N
active: CP335 6.01 µM | DIV14 15.1 µM | DIV17 15.1 µM | DIV30 16.9 µM | Dd2 12.6 µM | ECU 11.2 µM

CC[C@@]1(O)C(=O)OCc2c1cc1n(c2=O)Cc2cc3c(CN(C)C)c(O)ccc3nc2-1
active: CP329 6.75 µM | CP335 4.78 µM | DFO2036 5.62 µM | Dd2 10 µM | ECU 3.98 µM | GB4 5.36 µM
inactive: FAB9

O=C1c2c(O)ccc(O)c2C(=O)c2c(NCCNCCO)ccc(NCCNCCO)c21
active: CP335 2.87 µM | DFO2036 2.51 µM | DIV14 4.55 µM | DIV17 2.56 µM | DIV30 5.1 µM | Dd2 1.58 µM | GB4 2.87 µM

O=C(c1ccc(OCCN2CCCCC2)cc1)c1c(-c2ccc(O)cc2)sc2cc(O)ccc12
active: CP335 6.75 µM | DIV14 12 µM | DIV17 15.1 µM | Dd2 14.1 µM | GB4 8.49 µM

CN(C)C(=N)N=C(N)N
inactive: CP329 | CP335 | DFO2036 | Dd2 | ECU | FAB9

CC(C)NCC(O)c1ccc(O)c(O)c1 (stereo unspecified)
inactive: CP329 | CP335 | DFO2036 | DIV17 | DIV30 | Dd2 | ECU | FAB9

CN(C)CCC=C1c2ccccc2C=Cc2ccccc21
inactive: CP329 | DFO2036 | ECU | FAB9
active: DIV14 2.39 µM | DIV17 3.79 µM
